USP1-UAF1 inh – Inhibitors of USP1/UAF1: Primary Screen; Potency, µM (highest dose often 57.1 µM), usual class: inhibitors; hit rate 0.23% among 390,000; Ubiquitin carboxyl-terminal hydrolase 1 (Homo sapiens), O94782; recombinant USP1/UAF1, Ub-Rhodamine cleavage fluorescence; also: nearly all actives have a fitted effect of over 60% in size
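High-throughput fluorogenic screen: 1nM USP1/UAF1 complex, Ub-Rho substrate 150nM final, 50mM HEPES pH 7.8 with 0.5mM EDTA, 0.1 mg/ml BSA, 1mM TCEP and 0.01% Tween-20.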
PLK1 PBD inh – qHTS for Inhibitors of PLK1-PDB (polo-like kinase 1 - polo-box domain): Primary Screen | Plk1 PBD binding of FITC phosphopeptide, fluorescence polarization | Potency, µM, most hits filed as inhibitors | hit rate 2.8% among 360,000; also: series mostly up to about 57 µM; nearly all actives have a fitted effect of over 65% in size
Target sequence (P53350 whole entry, looked up, the tested form may be a part): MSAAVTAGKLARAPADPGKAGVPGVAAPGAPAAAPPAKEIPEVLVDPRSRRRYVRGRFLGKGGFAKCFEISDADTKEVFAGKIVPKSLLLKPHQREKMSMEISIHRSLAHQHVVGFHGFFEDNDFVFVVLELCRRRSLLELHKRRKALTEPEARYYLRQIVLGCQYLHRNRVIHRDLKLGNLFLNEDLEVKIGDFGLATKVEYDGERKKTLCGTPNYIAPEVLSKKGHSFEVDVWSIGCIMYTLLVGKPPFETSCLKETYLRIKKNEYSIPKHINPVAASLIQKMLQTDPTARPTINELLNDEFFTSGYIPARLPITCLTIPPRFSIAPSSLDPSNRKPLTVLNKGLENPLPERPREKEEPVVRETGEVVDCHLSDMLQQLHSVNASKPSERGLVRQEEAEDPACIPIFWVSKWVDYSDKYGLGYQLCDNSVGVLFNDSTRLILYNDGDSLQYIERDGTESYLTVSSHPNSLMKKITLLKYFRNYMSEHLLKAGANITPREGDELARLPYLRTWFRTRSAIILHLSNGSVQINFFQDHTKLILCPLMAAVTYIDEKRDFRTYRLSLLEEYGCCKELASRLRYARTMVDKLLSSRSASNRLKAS
VDR inhibitor – Inhibitors of the vitamin D receptor (VDR): qHTS; Vitamin D3 receptor (Homo sapiens), P11473; VDR-SRC2-3 peptide fluorescence polarization, 2 h; Potency, µM, usual class: inhibitors; hit rate 0.93% among 400,000; AID 504847, 2011
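Fluorescence polarization assay measuring small-molecule disruption of VDR binding to the coregulator peptide SRC2-3. Compounds were pin-transferred (23 nl) into the reagent mix and incubated 2 h at room temperature before reading.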
KAT2A inh – qHTS Assay for Inhibitors of GCN5L2. AID 504327, 2011. Potency, µM (highest dose often 58.9 µM), most hits filed as inhibitors. hit rate 0.21% among 390,000. GCN5L2 HAT assay, ThioGlo1 CoA-SH fluorescence
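GCN5L2 (20 nM) in 50mM HEPES pH 7.5, 0.1mM EDTA, 0.01% Tween-20 preincubated 15 min with compounds at room temperature. Reaction started with H3(1-25) 75uM, acetyl-CoA 70uM, ThioGlo1 50uM; CoA-thiol fluorescence (Ex340/Em540) read at 0 and 20 min.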
TSG101-PTAP inh – qHTS Assay for Iinhibitors of HIV-1 Budding by Blocking the Interaction of PTAP/TSG101; Fluorescence polarization, FITC-PTAP peptide / Tsg101 binding; Potency, µM (series often up to 115 µM), most hits filed as inhibitors; Tumor susceptibility gene 101 protein (Homo sapiens), Q99816; 340,000 tested, under 10 active; active = well fitted inhibition curve with a large enough effect in the main read-out, with a control signal flat, not every such curve was filed as active; inconclusive = small, poorly fitted or top-dose-only effect, or effect the other way, or a change in a side signal; inactive = no such curve, though single readings can be large or run the other way
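Compounds were pin-transferred onto Tsg101 binding domain (10 uM final) in HEPES pH 7.5 buffer, then FITC-PTAP peptide was added at 50 nM final. After 20 min at RT, polarization reported peptide displacement across a qHTS concentration series.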
Hits are given with their value. Sampled rows, rich in hits. Any-hit rate of the full collection: about 3%. Unless noted, calls follow the shape of the dose curve; as a rule, active = well fitted curve in the direction sought with a large enough effect; inconclusive = small, poorly fitted or top-dose-only effect, or another doubt; inactive = no such curve, though single readings can be large; an effect the other way counts as inactive or inconclusive.

How did Cc1ccc(OCC(=O)Nc2sc3c(c2C(N)=O)CCCC3)c(C(C)(C)C)c1 do in these assays?
USP1-UAF1 inh: inactive; VDR inhibitor: inactive; KAT2A inh: inactive

What do the screens show for `Cc1ccc(Cl)cc1NC(=O)c1sc(-n2nc(C)c(Cc3ccc4c(c3)OCO4)c2C)nc1C`?
USP1-UAF1 inh: inconclusive; VDR inhibitor: inactive; KAT2A inh: inactive

How did COc1c(C=O)c(O)cc2c1C(=O)c1ccccc1C2=O do in these assays?
VDR inhibitor: 7.08µM; KAT2A inh: inconclusive

How did CC(C)(C)c1csc(NC(=O)Cn2cnc3ccccc3c2=O)n1 do in these assays?
USP1-UAF1 inh: inactive; PLK1 PBD inh: 13.4µM; VDR inhibitor: inconclusive; KAT2A inh: inactive; TSG101-PTAP inh: inactive

What do the screens show for `CCOc1ccc(NC(=O)c2cn(-c3ccc(OCC)cc3)c(=O)c3cc(OC)c(OC)cc23)cc1`?
USP1-UAF1 inh: inactive; PLK1 PBD inh: inactive; VDR inhibitor: inactive; KAT2A inh: inactive; TSG101-PTAP inh: inactive

Results for O=C(O)c1ccc2nc(-c3cc4cccc(O)c4oc3=O)[nH]c2c1 ?
USP1-UAF1 inh: inconclusive; VDR inhibitor: inactive; KAT2A inh: inactive

How did NC(=O)c1csc(-c2ccc(CO)o2)n1 do in these assays?
PLK1 PBD inh: inactive

Results for COc1ccccc1NS(=O)(=O)c1cc(NC(=O)C(C)C)ccc1N1CCCCC1 ?
USP1-UAF1 inh: inactive; PLK1 PBD inh: 12µM; VDR inhibitor: 79µM; KAT2A inh: inactive; TSG101-PTAP inh: inactive

How did S=C(NCc1ccccc1)NCc1cccc(CNC(=S)NCc2ccccc2)c1 do in these assays?
USP1-UAF1 inh: inactive; PLK1 PBD inh: 27µM; VDR inhibitor: inconclusive; KAT2A inh: inactive; TSG101-PTAP inh: inactive

Results for Nc1ccc(C(=O)NN2C(=O)[C@H](Cl)C2c2ccc(Cl)cc2)cc1 (stereo partly specified) ?
USP1-UAF1 inh: inactive; PLK1 PBD inh: inactive; VDR inhibitor: inactive; TSG101-PTAP inh: inactive

What do the screens show for `N#CC1=C2SCN(Cc3ccco3)CN2C(=O)CC1c1cccc2ccccc12` (stereo unspecified)?
USP1-UAF1 inh: inactive; PLK1 PBD inh: 24µM; VDR inhibitor: inconclusive; KAT2A inh: inactive; TSG101-PTAP inh: inactive

How did O=C(/C=C/c1ccccc1Cl)c1ccccc(=O)c1O do in these assays?
USP1-UAF1 inh: inactive; PLK1 PBD inh: 27µM; VDR inhibitor: 28µM; KAT2A inh: inactive; TSG101-PTAP inh: inactive

What do the screens show for `CCOc1ccc(NC(=O)c2sc3nc4n(c(=O)c3c2C)CCCC4)cc1`?
USP1-UAF1 inh: inactive; VDR inhibitor: inactive; KAT2A inh: inactive

Results for COC(=O)C(C)N1C(=O)S/C(=C\c2ccc(-c3ccc(C(=O)O)cc3C)o2)C1=O (stereo unspecified) ?
USP1-UAF1 inh: inactive; PLK1 PBD inh: 29.9µM; VDR inhibitor: 22.4µM; KAT2A inh: inactive; TSG101-PTAP inh: inactive

What do the screens show for `O=c1oc2c(O)cccc2cc1-c1nc2ccccc2[nH]1`?
USP1-UAF1 inh: inactive; PLK1 PBD inh: 1.9µM; VDR inhibitor: inactive; KAT2A inh: inconclusive; TSG101-PTAP inh: inconclusive

How did C=CCOc1ccc(-c2nc3c(c(=O)[nH]c(=O)n3CCCC)n2C)cc1OC do in these assays?
USP1-UAF1 inh: inactive; PLK1 PBD inh: 21µM; VDR inhibitor: inconclusive; KAT2A inh: inactive; TSG101-PTAP inh: inactive

What do the screens show for `COc1ccc(Cl)cc1NC(=O)COC(=O)c1cc(C)oc1C`?
USP1-UAF1 inh: inactive; PLK1 PBD inh: inactive; VDR inhibitor: inactive; KAT2A inh: inactive; TSG101-PTAP inh: inactive

What do the screens show for `COc1ccc(Cc2nc3ccc(C(=O)N(C)Cc4nccs4)cc3o2)cc1OC`?
USP1-UAF1 inh: inactive; PLK1 PBD inh: 30µM; VDR inhibitor: inactive; KAT2A inh: inactive; TSG101-PTAP inh: inactive

What do the screens show for `COc1ccc(S(N)(=O)=O)cc1N(C)S(=O)(=O)c1ccccc1`?
USP1-UAF1 inh: inactive; PLK1 PBD inh: 26.7µM; VDR inhibitor: inconclusive; KAT2A inh: inactive; TSG101-PTAP inh: inactive

Results for Cc1cc(NS(=O)(=O)c2ccc(Nc3nc(-c4sc(C)nc4C)cs3)cc2)no1 ?
KAT2A inh: inactive

How did C=CCc1cccc2cc(NC(C)=O)c(=O)oc12 do in these assays?
USP1-UAF1 inh: inactive; PLK1 PBD inh: 27µM; VDR inhibitor: inactive; KAT2A inh: inactive; TSG101-PTAP inh: inactive

Results for O=C(CCSCc1cnn(-c2ccccc2)c1-n1cccc1)NCc1ccc(Cl)cc1 ?
USP1-UAF1 inh: inactive; VDR inhibitor: inactive; KAT2A inh: inactive

Results for Cc1ccc(-c2noc(COc3ccccc3C)n2)cc1 ?
USP1-UAF1 inh: inactive; PLK1 PBD inh: inactive; VDR inhibitor: inactive; KAT2A inh: inactive; TSG101-PTAP inh: inactive

What do the screens show for `COc1ccc(/C=C2\C(=O)ON=C2c2ccccc2)cc1`?
USP1-UAF1 inh: inactive; PLK1 PBD inh: 1.5µM; VDR inhibitor: inconclusive; KAT2A inh: inactive; TSG101-PTAP inh: inactive

Results for COc1ccc(OC(=O)c2nc(SCc3ccccc3C)ncc2Cl)cc1 ?
USP1-UAF1 inh: inactive; VDR inhibitor: inactive; KAT2A inh: inactive

What do the screens show for `CC1CC(=O)Nc2ccccc2N1S(=O)(=O)c1ccccc1` (stereo unspecified)?
USP1-UAF1 inh: inactive; PLK1 PBD inh: 27µM; VDR inhibitor: inconclusive; KAT2A inh: inactive; TSG101-PTAP inh: inactive

Results for Cc1ccccc1N/N=C/c1sc(=O)n(Cc2cccc(C(=O)O)c2)c1Cl ?
USP1-UAF1 inh: inactive; PLK1 PBD inh: 27µM; VDR inhibitor: inconclusive; KAT2A inh: inactive; TSG101-PTAP inh: inactive

How did COc1ccc(-c2ccccc2C2C3C=CCCC3(C)C(=O)N2Cc2ccccc2)cc1 (stereo unspecified) do in these assays?
VDR inhibitor: 79.4µM

Results for CCCCn1c(CNC(=O)c2ccc(OC)cc2)nnc1SCC(=O)Nc1ccccc1 ?
USP1-UAF1 inh: inactive; VDR inhibitor: inactive; KAT2A inh: inactive

How did O=C(COC(=O)CCC(=O)c1ccc(F)cc1)Nc1ccc2[nH]c(=O)[nH]c2c1 do in these assays?
USP1-UAF1 inh: inactive; PLK1 PBD inh: inactive; VDR inhibitor: inactive; KAT2A inh: inactive; TSG101-PTAP inh: inactive

What do the screens show for `CC(C)(C)OC(=O)NCCCCC1=CC2=CC(=O)C(C)(OC(=O)CCc3ccccc3)C(=O)C2=CO1` (stereo unspecified)?
VDR inhibitor: inactive

What do the screens show for `Cc1ccccc1Nc1nc(-c2ccccc2)c(C(=O)Nc2cccnc2)s1`?
USP1-UAF1 inh: inactive; PLK1 PBD inh: 30µM; VDR inhibitor: inactive; KAT2A inh: inactive; TSG101-PTAP inh: inactive

How did NS(=O)(=O)c1ccc(NC(=O)c2c(Cl)cccc2Cl)cc1 do in these assays?
USP1-UAF1 inh: inactive; PLK1 PBD inh: 21µM; VDR inhibitor: inactive; KAT2A inh: inactive; TSG101-PTAP inh: inactive

What do the screens show for `CSC(SC)=C(C#N)C(=O)c1ccccc1`?
USP1-UAF1 inh: inactive; PLK1 PBD inh: 11µM; VDR inhibitor: inconclusive; KAT2A inh: inactive; TSG101-PTAP inh: inactive

Compound activity (PubChem BioAssay)
